Records with an inconclusive call do not appear. Calls of active or inactive are those of the source. Unless noted, the call rests on the fitted dose curve; in most records, active means well fitted curve in the direction sought with a large enough effect; inconclusive means small, poorly fitted or top-dose-only effect, or another doubt; inactive means no such curve, though single readings can be large; an effect the other way counts as inactive or inconclusive.
Legend:
[1] = target: Glutathione peroxidase 1 (Homo sapiens) (UniProt P07203); assay: Primary qHTS Assay for Inhibitors of Recombinant Selenoprotein Glutathione Peroxidase 1 (GPX1) (AID 1845191); further: nearly all actives have a fitted effect of over 65% in size; on activity, negative = inhibition: on the % scale 0 is the no-effect control and ±100 the full control effect
Chain of Glutathione peroxidase 1 (Homo sapiens) (P07203 whole entry, looked up): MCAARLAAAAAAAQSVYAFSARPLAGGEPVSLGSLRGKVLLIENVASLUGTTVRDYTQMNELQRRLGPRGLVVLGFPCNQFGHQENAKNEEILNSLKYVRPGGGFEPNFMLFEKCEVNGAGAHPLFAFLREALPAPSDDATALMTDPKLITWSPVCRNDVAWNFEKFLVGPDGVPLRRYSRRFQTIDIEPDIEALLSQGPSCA
Summary of the method: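 10 nM GPX1 + cpd, 30 min RT; start w/ 1 mM GSH, 0.5 mM cumene hydroperoxide, 0.5 mM NADPH, 100 nM GR, 0.01% BSA; buffer 50 mM Tris-HCl pH 7.5, 2 mM EDTA, 150 mM NaCl; Fl 340/450, 0 & 15 min.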

[2] = target: Phospholipid hydroperoxide glutathione peroxidase GPX4 (Homo sapiens) (UniProt P36969); assay: Primary qHTS Assay for Inhibitors of Recombinant Selenoprotein Glutathione Peroxidase 4 (GPX4) (AID 1845192); further: nearly all actives have a fitted effect of over 65% in size; on activity change, negative = inhibition: series mostly up to about 50 µM; on the % scale 0 is the no-effect control and ±100 the full control effect
Chain of Phospholipid hydroperoxide glutathione peroxidase GPX4 (Homo sapiens) (P36969 whole entry, looked up): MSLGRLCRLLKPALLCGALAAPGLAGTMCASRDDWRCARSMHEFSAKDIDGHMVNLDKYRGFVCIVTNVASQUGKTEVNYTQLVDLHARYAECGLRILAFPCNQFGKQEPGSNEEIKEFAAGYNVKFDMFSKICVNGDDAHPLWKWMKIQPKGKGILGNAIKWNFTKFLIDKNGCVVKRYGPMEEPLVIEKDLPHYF
Summary of the method: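 NADPH consumption, followed by fluorescence at 340/450 nm between 0 and 15 min, reports GPX4 activity via coupled glutathione reductase (100 nM). Enzyme 200 nM was pre-exposed to compound 30 min; 0.5 mM cumene hydroperoxide and 1 mM GSH served as substrates.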

[3] = target: Luciferin 4-monooxygenase (Photinus pyralis) (UniProt P08659); assay: Primary firefly luciferase (FLuc) qHTS assay for identification of artifact compounds. (AID 1845220); further: nearly all actives have a fitted effect of over 60% in size;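 on activity change, negative = inhibition: series mostly up to about 54 µM; plate controls were DMSO vehicle for no effect and no enzyme for full effect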
Summary of the method: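 Compounds sat 15 min at room temperature with 10 uM luciferin and 10 uM ATP (pH 7.6 Tris acetate). Firefly luciferase (10 nM final) was then added, and luminescence was read 5 min later. Data normalized to no-enzyme and DMSO controls were Hill-fitted.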

[4] = test system: Nanoluciferase (engineered Oplophorus gracilirostris luciferase); assay: Primary Nanoluciferase (NLuc) qHTS assay for identification of artifact compounds. (AID 1845222); further: potency means the concentration at half of the fitted maximal effect;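 on activity, negative = inhibition: series mostly up to about 54 µM; 0% = DMSO and -100% = no enzyme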
Summary of the method: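 Luminescence from secreted NLuc (filtered, 1:55-diluted S16 cell medium) read 5 min after Nano-Glo substrate; compounds preincubated 15 min, RT. Hill fits of inhibition normalized to DMSO and no-enzyme.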

[5] = Primary redox qHTS assay for identification of artifact compounds. (AID 1845223);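 further: 0% = DMSO and 100% = reference compound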
Summary of the method: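 Amplex Red (25 uM) and HRP (250 mU/mL) in HBSS, with compounds for 15 min, then 250 uM DTT for 30 min, room temperature, dark. Fluorescence 525/598 nm read; normalized to DMSO and 10 uM DA3003; Hill fit.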

[6] = qHTS drug screen for cell cycle checkpoint inhibitors in PARPi-resistant BRCA-mutant ovarian cancer cell lines. (AID 1963452; calls by dose curve; further: potency means the concentration at half of the fitted maximal effect); conditions: PEO1/OlaR viability, CellTiter-Glo luminescence, 96 h; for Z-AUC: stronger effect = lower value
Summary of the method: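 PEO1, PEO4 and PEO1/OlaR ovarian cancer cells, 600 per well, exposed 96 h at 37C to a dilution series. Viability read by CellTiter-Glo luminescence, normalized to DMSO and empty wells; activity summarized as Z-AUC.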

[7] = Primary fluorescence-based thiol-reactive (MSTI) qHTS assay for identification of artifact compounds. (AID 1845221); further: nearly all actives have a fitted effect of over 65% in size; further: potency means the concentration at half of the fitted maximal effect;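 on activity change, negative = thiol reactive: series mostly up to about 54 µM; thiol-reactive compounds lower the probe fluorescence signal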
Summary of the method: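 Compounds were incubated 1 h at room temperature in the dark with the MSTI probe (4 uM) in PBS pH 7.4, 2% DMSO. Signals were normalized between Acetyl-MSTI and MSTI.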

[8] = measured here: PEO1 parental Z-AUC

COc1ccc2c(c1)OC[C@]1(O)c3cc4c(cc3O[C@H]21)OCO4
inactive: Potency [1] | Potency [2] | Potency [3] | Potency [4] | Potency [5]

C[C@@H]1O[C@@H](O[C@H]2[C@H](OC(C#N)c3ccc(O)cc3)O[C@H](CO)[C@@H](O)[C@@H]2O)[C@H](O)[C@H](O)[C@H]1O (some centres not stated)
inactive: Potency [1] | Potency [2] | Potency [3] | Potency [4] | Potency [5]

CCc1nc(C(N)=O)c(Nc2ccc(N3CCC(N4CCN(C)CC4)CC3)c(OC)c2)nc1NC1CCOCC1
0.97: Z-AUC [6, 8]
inactive: Potency [1] | Potency [2] | Potency [3] | Potency [4] | Potency [5] | Z-AUC [6] 1.23
0.904: Z-AUC ([6]; measured here: PEO4 Z-AUC)

COc1ccc([C@H]2Cc3cccc(O)c3C(=O)O2)cc1
inactive: Potency [1] | Potency [2] | Potency [7] | Potency [4] | Potency [5]

CC1CCC2(C)C(CC(O)C(O)C23CO3)C1(C)CCC1=CC(O)OC1=O (configuration not stated)
inactive: Potency [1] | Potency [2] | Potency [7] | Potency [4] | Potency [5]

OC[C@H]1O[C@@H](Oc2cc(O)cc(/C=C/c3ccc(O)cc3)c2)[C@H](O)[C@@H](O)[C@@H]1O
inactive: Potency [1] | Potency [2] | Potency [3] | Potency [4] | Potency [5] | Z-AUC [6] 1.9
1.63: Z-AUC [6, 8]
1.47: Z-AUC ([6]; measured here: PEO4 Z-AUC)

COc1ccc(C)c2sc(NC(=O)c3ccncc3)nc12
inactive: Potency [1] | Potency [2] | Potency [7] | Potency [4] | Potency [5]

CNC(=O)Nc1ccc(OC)c(NC(=O)NC(=O)c2cc(F)c(F)cc2Cl)c1
inactive: Potency [1] | Potency [2] | Potency [3] | Potency [5]

NC(=O)c1ccc(OCC2NC(=O)C3CCCN3C2=O)cc1 (configuration not stated)
inactive: Potency [1] | Potency [2] | Potency [3] | Potency [4] | Potency [5]

Clc1ccc(CN[C@H]2CCN(c3ncc(Br)cn3)C2)c(Cl)c1
inactive: Potency [1] | Potency [2] | Potency [7] | Potency [4] | Potency [5]

CC1CC(O)C2(C)C(C(=O)O)=CCCC2C1(C)CCc1ccoc1 (configuration not stated)
inactive: Potency [1] | Potency [2] | Potency [7] | Potency [4]

OC[C@H]1O[C@@H](n2cnc3c2NC=NC[C@H]3O)C[C@@H]1O
0.0818: Z-AUC [6, 8]
inactive: Potency [1] | Potency [2] | Potency [3] | Potency [4] | Potency [5] | Z-AUC [6] -0.043
0.0721: Z-AUC ([6]; measured here: PEO4 Z-AUC)

CC(=O)c1cnc2ccc(-c3cc(Cl)c(O)c(Cl)c3)nc2c1NC1CCC(CN(C)C)CC1 (configuration not stated)
active: Potency [6] 252 nM
-1.7: Z-AUC [6, 8]
-1.3: Z-AUC ([6]; measured here: PEO4 Z-AUC)
inactive: activity, negative = inhibition [1] 2.12% [at 9.52 µM] | activity change, negative = inhibition [2] 17.1% [at 9.73 µM] | activity change, negative = inhibition [3] 2.41% [at 11.6 µM] | activity, negative = inhibition [4] 0% [at 11.6 µM] | redox activity (% of DA3003) [5] 2.52% [at 11.5 µM]

COc1cc(C2Oc3c(O)cc(CCCO)cc3C2CO)ccc1O[C@H]1O[C@H](C)[C@@H](O)[C@H](O)[C@@H]1O (some centres not stated)
inactive: Potency [1] | Potency [2] | Potency [3] | Potency [5]

O=C(O)CCc1cc2ccoc2cc1O[C@@H]1O[C@H](CO[C@@H]2OC[C@](O)(CO)[C@H]2O)[C@@H](O)[C@H](O)[C@H]1O
inactive: Potency [1] | Potency [2] | Potency [3] | Potency [5]

CC(=O)OC[C@]1(O)[C@H]2[C@H](OC(=O)CC(C)C)OC=C(CO[C@@H]3O[C@H](CO)[C@@H](O)[C@H](O)[C@H]3O)[C@H]2C[C@@H]1O
inactive: Potency [1] | Potency [2] | Potency [3] | Potency [4] | Potency [5]

CC1CC(=O)C2=C(O1)OC1(C)CCC3C(C)(C)C=CC(=O)C3(C)C1C2 (configuration not stated)
inactive: Potency [3]

C[C@@H]1O[C@@H](O[C@@H]2[C@@H](O)[C@H](O[C@@H]3[C@@H](O)[C@@H](O)[C@H](O[C@H]4[C@H](OC(=O)[C@]56CCC(C)(C)C[C@H]5C5=CCC7[C@@]8(C)C[C@H](O)[C@H](O[C@@H]9O[C@H](C(=O)O)[C@@H](O)[C@H](O)[C@H]9O)[C@@](C)(CO)C8[C@H](O)C[C@@]7(C)[C@]5(C)CC6)OC[C@H](O)[C@@H]4O)O[C@H]3C)OC[C@H]2O)[C@H](O)[C@H](O)[C@H]1O (some centres not stated)
inactive: outcome [3] inactive [at 11.6 µM]

CCCCC(=O)OCC(=O)[C@]1(O)Cc2c(O)c3c(c(O)c2[C@@H](O[C@H]2C[C@H](NC(=O)C(F)(F)F)[C@H](O)[C@H](C)O2)C1)C(=O)c1c(OC)cccc1C3=O
active: Potency [6] 549 nM

C=CC(C)(CC/C=C(\C)CC/C=C(\C)CC(O)/C=C(\C)C(=O)O)O[C@@H]1O[C@H](CO)[C@@H](O)[C@H](O)[C@H]1O[C@@H]1O[C@H](CO)[C@@H](O)[C@H](O)[C@H]1O (some centres not stated)
inactive: Potency [1] | Potency [3] | Potency [7] | Potency [4] | Potency [5]

N#Cc1ccnc(N2C(=O)CC[C@H]2C(=O)N(c2cncc(F)c2)[C@H](C(=O)NC2CC(F)(F)C2)c2ccccc2Cl)c1
1.26: Z-AUC ([6]; measured here: PEO4 Z-AUC)
inactive: Potency [1] | Potency [3] | Potency [7] | Potency [4] | Potency [5] | Z-AUC [6] 1.18
1.11: Z-AUC [6, 8]

C=C1CCC2C(C)(C)CC(=O)CC2(C)C1CCC(C)CCOC(C)=O (configuration not stated)
inactive: Potency [1] | Potency [3] | Potency [7] | Potency [4] | Potency [5]

Cc1cc(Nc2ncc(Cl)c(Nc3ccccc3S(=O)(=O)C(C)C)n2)c(OC(C)C)cc1C1CCNCC1
inactive: Potency [1] | Potency [3] | Potency [7] | Potency [5] | Z-AUC [6] -1.77
-0.548: Z-AUC ([6]; measured here: PEO4 Z-AUC)
-0.797: Z-AUC [6, 8]

C/C(=C\CCC(C)(O)c1ccc(C)cc1)C(=O)O (configuration not stated)
inactive: Potency [1] | Potency [3] | Potency [7] | Potency [4]

CC(=O)N[C@H]1CCN(c2ccc(C3=NOC(CN[S+](=O)([O-])C(C)C)C3)cc2F)C1 (some centres not stated)
inactive: Potency [1] | Potency [3] | Potency [4] | Potency [5]

COCCCNCC1COc2ccccc2O1 (configuration not stated)
inactive: Potency [1] | Potency [3] | Potency [7] | Potency [4] | Potency [5]

CC1(C)C[C@H]2C3=CCC4[C@@]5(C)CC[C@H](O[C@H]6O[C@H](C(=O)O)[C@@H](O)[C@H](O)[C@H]6O[C@H]6O[C@H](CO)[C@@H](O)[C@H](O)[C@H]6O[C@@H]6O[C@H](CO)[C@@H](O)[C@H](O)[C@H]6O)[C@](C)(CO)C5CC[C@@]4(C)[C@]3(C)CC[C@@]2(C)[C@H](O[C@@H]2OC[C@H](O)[C@H](OC3O[C@H](CO)[C@@H](O)[C@H](O)[C@H]3O)[C@H]2O)[C@@H]1O (some centres not stated)
inactive: activity, negative = inhibition [1] 0.367% [at 9.52 µM] | outcome [3] inactive [at 11.6 µM] | activity change, negative = thiol reactive [7] 48.1% [at 11.5 µM] | activity, negative = inhibition [4] 4.18% [at 11.6 µM]

CC1=C2C3OC(=O)C(C)C3(O)CCC2(C)CCC1=O (configuration not stated)
active: Potency [7] 23800 nM
inactive: Potency [1] | Potency [3] | Potency [4] | Potency [5]

CC(C)C(=O)c1cn(CC(=O)COc2ccc(Oc3ccccc3)cc2)c2ccc(C(=O)O)cc12
inactive: Potency [1] | Potency [3] | Potency [7] | Potency [5]
active: Potency [4] 6010 nM

COc1cc(/C=C/C(=O)OC2CC3CCC2(C)C3(C)C)ccc1O (configuration not stated)
inactive: Potency [1] | Potency [3] | Potency [7] | Potency [4] | Potency [5]

COC1CC(OC2CCC3(C)C(=CCC4C3CCC3(C)C(C(C)O)CCC43O)C2)OC(C)C1OC1OC(C)C(OC2OC(COC3OC(COC4OC(CO)C(O)C(O)C4O)C(O)C(O)C3O)C(O)C(O)C2O)C(OC)C1O (configuration not stated)
inactive: Potency [1] | outcome [3] inactive [at 11.6 µM] | activity change, negative = thiol reactive [7] 54% [at 11.5 µM] | activity, negative = inhibition [4] 4.38% [at 11.6 µM]

COc1cc(N2CCC(O)CC2)ccc1Nc1cc(Nc2ccccc2S(=O)(=O)C(C)C)c2cc[nH]c2n1
active: Potency [7] 927 nM
0.959: Z-AUC ([6]; measured here: PEO4 Z-AUC)
1.41: Z-AUC [6, 8]
inactive: Potency [1] | Potency [3] | Potency [4] | Potency [5] | Z-AUC [6] 0.976

COc1ccc2cc(OCC3(C(=O)O)CN(C(=O)c4ccc(F)cc4)C3)ccc2c1
inactive: Potency [1] | Potency [3] | Potency [7] | Z-AUC [6] -0.285
-0.144: Z-AUC [6, 8]
0.261: Z-AUC ([6]; measured here: PEO4 Z-AUC)

CN(C)c1cccc(-c2c3c(=O)n(-c4ccccc4Cl)[nH]c3cc(=O)n2C)c1
active: Potency [7] 1890 nM
-0.353: Z-AUC ([6]; measured here: PEO4 Z-AUC)
-0.313: Z-AUC [6, 8]
inactive: Potency [1] | Potency [3] | Potency [4] | Potency [5] | Z-AUC [6] -0.625

C=CC1(C)C=C2C(O)CC3C(C)(C(=O)O)CCCC3(C)C2CC1 (configuration not stated)
inactive: Potency [1] | Potency [3] | Potency [7] | Potency [5]

OCC1OC(Oc2cc(O)c3c(c2)OC(c2ccc(O)cc2)C(O)C3)C(O)C1O (configuration not stated)
inactive: Potency [1] | Potency [3] | Potency [7] | Potency [4] | Potency [5]

CC1=C2C(=O)C=C(CO)[C@@H]2[C@H]2OC(=O)[C@H](C)[C@@H]2[C@@H](O)C1
inactive: Potency [1] | Potency [3] | Potency [4] | Potency [5]

Cc1cc(N2CCCCC2)nc2ccccc12
inactive: Potency [1] | Potency [3] | Potency [7] | Potency [4] | Potency [5]

Source: PubChem BioAssay (NCATS)
